Screening data: PubChem BioAssay, National Center for Advancing Translational Sciences (NCATS)
PINK1 expr mod – A Quantitative High throughput Screen to Identify Chemical Modulators of PINK1 Expression; PINK1 immunofluorescence, high-content cytometry, 24 h; Potency, µM (titrated, usually from 76.6 µM), without a hit: at the top dose activation (PINK1 increase), most hits filed as activators; 0.2% of 410,000 active; AID 624263, 2012; active = well fitted activation curve with a large enough effect; inconclusive = small, poorly fitted or top-dose-only effect; cell line not stated here; note: % of control where 0% means no effect; nearly all actives have a fitted effect of over 65% in size
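Decision-based qHTS: stable cells, 24 h exposure to five compound concentrations, CCCP as control. Fixed cells stained for PINK1 plus nuclear, mitochondrial and cell markers, cytometer read.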
PTAP TSG101 blk – qHTS Assay for Iinhibitors of HIV-1 Budding by Blocking the Interaction of PTAP/TSG101; Potency, µM (series often up to 115 µM), for inactives: at the highest dose activity change, negative = inhibition, hits mostly inhibitors; Fluorescence polarization, FITC-PTAP peptide / Tsg101 binding; 340,000 tested, under 10 active; AID 493005, 2010; active = well fitted inhibition curve with a large enough effect in the main read-out, with a control signal flat, not every such curve was filed as active; inconclusive = small, poorly fitted or top-dose-only effect, or effect the other way, or a change in a side signal; inactive = no such curve, though single readings can be large or run the other way; note: % of control where 0% means no effect
Target sequence (Q99816 whole entry, looked up): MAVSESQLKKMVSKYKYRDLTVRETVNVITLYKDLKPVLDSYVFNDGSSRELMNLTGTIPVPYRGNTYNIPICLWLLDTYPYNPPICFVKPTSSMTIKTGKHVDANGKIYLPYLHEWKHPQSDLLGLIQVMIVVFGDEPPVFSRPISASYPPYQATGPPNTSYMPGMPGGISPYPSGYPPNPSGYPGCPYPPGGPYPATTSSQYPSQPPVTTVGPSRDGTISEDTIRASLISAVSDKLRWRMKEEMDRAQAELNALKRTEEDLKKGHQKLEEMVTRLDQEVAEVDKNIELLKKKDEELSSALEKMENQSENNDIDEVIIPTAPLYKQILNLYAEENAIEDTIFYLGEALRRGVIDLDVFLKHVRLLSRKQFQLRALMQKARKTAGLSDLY
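FP read-out: FITC-PTAP peptide, 50 nM final, binding Tsg101 binding domain, 10 uM final; 20 min, r.t.; 10 mM HEPES pH 7.5, 0.15 M NaCl, 0.01% Tween 20, 3 mM EDTA, 0.1 mM TCEP.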
SW480 rerep – A quantitative high throughput screen for small molecules that induce DNA re-replication in SW480 colon adenocarcinoma cells | SW480 DNA re-replication, Hoechst DNA content imaging, 48 h | Potency, µM (doses to about 46.1 µM), for the others: at the top dose re-replication activation, hits mostly activators | 1.8% of 340,000 active | AID 624297, 2012; note: % of control where 0% means no effect; nearly all actives have a fitted effect of over 55% in size
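Image-based read-out: total Hoechst fluorescence of nuclei (405 nm excitation, 500-530 nm emission), with hits raising the fraction of high-intensity nuclei. SW480 colon cells incubated 48 hr with compounds at 37 C.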
MCF10A rereplic – A quantitative high throughput screen for small molecules that induce DNA re-replication in MCF 10a normal breast cells; 2.9% of 350,000 active; Potency, µM (titrated, usually from 46.1 µM), inactives show at the highest dose activity, positive = re-replication, hits mostly activators; AID 624296, 2012; MCF 10A DNA re-replication, Hoechst nuclear intensity, 48 h; note: % of control where 0% means no effect; nearly all actives have a fitted effect of over 50% in size
KB-V1 cytotox – qHTS assay for MDR1-selective chemotherapeutics: Primary screen using the drug-selected MDR subline cells KB-V1; KB-V1 MDR cells viability, CellTiter-Glo, 72 h; Potency, µM (titrated, usually from 46.1 µM), usual class: cytotoxic; 3.4% of 400,000 active; AID 1347076, 2019; note: % is set by controls: 0 for no effect and ±100 for the full control effect; nearly all actives have a fitted effect of over 60% in size
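Readout: CellTiter-Glo luminescence, 10 min after addition. Cells: KB-V1 MDR subline, 72 h at 37 degrees C with compound. Analysis: corrected, normalized data fitted to concentration-effect curves.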
KB-3-1 tox – qHTS assay for MDR1-selective chemotherapeutics: Primary screen using the parental adenocarcinoma cell KB-3-1; KB-3-1 viability, CellTiter-Glo ATP luminescence, 72 h; Potency, µM (top dose mostly 46.1 µM), usual class: cytotoxic; 1.4% of 400,000 active; AID 1347075, 2019; note: % is set by controls: 0 for no effect and ±100 for the full control effect; nearly all actives have a fitted effect of over 60% in size
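Here the drug-naive KB-3-1 line serves as comparator for MDR sub-line selectivity; cells received compound titrations, 72 h at 37 °C, then CellTiter-Glo readout.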
Active calls of the source: *; ! = a repeat was not active; [ ] = dose if it differs, or a comment. Shown are actives, neighbours in structure and some others; about 6.8% of the full set was active somewhere. Unless noted, calls come from the whole dose curve; as a rule, active = well fitted curve in the direction sought with a large enough effect; inconclusive = small, poorly fitted or top-dose-only effect, or another doubt; inactive = no such curve, though single readings can be large; an effect the other way counts as inactive or inconclusive. Potency is the fitted concentration of half-maximal effect.

How did COc1cccc(CNC(=O)c2ccc3c(c2)nnn3C2CCCC2)c1 do in these assays?
PINK1 expr mod: 1.5%; KB-V1 cytotox: inactive; KB-3-1 tox: inactive

Results for COc1ccccc1-c1ccc2c(c1)C(C)(Cc1cccc(F)c1)C(=O)N2 (stereo not drawn) ?
PINK1 expr mod: 10.2%; KB-V1 cytotox: 20.6µM*; KB-3-1 tox: inconclusive

What do the screens show for `Cc1c(CCOC(=O)c2ccc(N3CCOCC3)c([N+](=O)[O-])c2)sc[n+]1CC#N`?
PINK1 expr mod: -4.1%; PTAP TSG101 blk: 1.2%; SW480 rerep: 26.9%; MCF10A rereplic: 16.4µM*; KB-V1 cytotox: inconclusive; KB-3-1 tox: 20.6µM*

How did Cc1ccc(S(=O)(=O)CCC(=O)NCCc2ccccc2)cc1 do in these assays?
PINK1 expr mod: -0.8%; PTAP TSG101 blk: -1.8%; SW480 rerep: -6.4%; MCF10A rereplic: 5.1%; KB-V1 cytotox: inactive; KB-3-1 tox: inactive

What do the screens show for `COc1ccc(-c2cc(C(=O)Nc3cc(C)nn3-c3ccccc3)no2)cc1`?
PINK1 expr mod: 4.3%; PTAP TSG101 blk: -2.8%; SW480 rerep: 4.8%; MCF10A rereplic: 3.9%; KB-V1 cytotox: inactive; KB-3-1 tox: inactive

How did CCC(=O)N1CCCc2cc(S(=O)(=O)Nc3ccc(C)c(C)c3)ccc21 do in these assays?
PINK1 expr mod: 1.2%; KB-V1 cytotox: inconclusive; KB-3-1 tox: inactive

How did COc1cc(/C=C/C(=O)CC(=O)/C=C/c2ccc(O)c(OC)c2)ccc1O do in these assays?
PINK1 expr mod: inconclusive; PTAP TSG101 blk: inconclusive; SW480 rerep: 11.6µM*!; MCF10A rereplic: 25.9µM*!; KB-V1 cytotox: inactive; KB-3-1 tox: inconclusive

How did COc1ccccc1OCC(=O)N(Cc1nc(-c2ccccc2)no1)C(C)C do in these assays?
PINK1 expr mod: 12.6%; PTAP TSG101 blk: -8.6%; SW480 rerep: inconclusive; MCF10A rereplic: 1.5%; KB-V1 cytotox: inconclusive; KB-3-1 tox: inactive

How did O=S(=O)(c1ccccc1)c1nnn2c1nc(Nc1ccccc1)c1cc(Cl)ccc12 do in these assays?
PINK1 expr mod: -1.8%; KB-V1 cytotox: inactive; KB-3-1 tox: inactive

Results for O=c1c2[nH]c3ccccc3c2nc(SCc2cccc(F)c2)n1-c1ccccc1 ?
PINK1 expr mod: 5.7%

How did CC(C)c1ccc(Nc2ncc3c(n2)CCN(C(=O)Nc2ccc(F)c(Cl)c2)C3)cc1 do in these assays?
PINK1 expr mod: inconclusive; KB-V1 cytotox: 18.4µM*; KB-3-1 tox: inconclusive

Results for Nc1c(C(=O)Nc2ccccc2)sc2nc3c(c(-c4ccco4)c12)CCC3 ?
PINK1 expr mod: 9.0%; PTAP TSG101 blk: 1.1%; SW480 rerep: 2.4%; MCF10A rereplic: inconclusive; KB-V1 cytotox: inactive; KB-3-1 tox: inconclusive

What do the screens show for `CC(C)(O)C#Cc1ccc(C(=O)N2CCN(c3ccc([N+](=O)[O-])cc3)CC2)cc1`?
PINK1 expr mod: -1.6%; PTAP TSG101 blk: -3.0%; SW480 rerep: -2.7%; MCF10A rereplic: 10.1%; KB-V1 cytotox: inactive; KB-3-1 tox: inactive

How did COc1ccccc1-c1cc(C(=O)NC(C)c2ccccc2)no1 (stereo not drawn) do in these assays?
PINK1 expr mod: 8.1%[38.3 µM]; SW480 rerep: inconclusive; MCF10A rereplic: 19.3%; KB-V1 cytotox: 20.6µM*; KB-3-1 tox: inactive

What do the screens show for `C=C(/C=C/c1ccc(N(C)C)cc1)c1nc2ccccc2s1`?
PINK1 expr mod: 10µM*; KB-V1 cytotox: inconclusive; KB-3-1 tox: inactive
